Compounds with a hit are over-represented: about 3.5% of the library has one in this group of screens.
mHTT-CaM PPI inh – inhibitors of human mutant huntingtin-calmodulin interaction; P42858; inhibition, % at 15 µM; 190,000 compounds, 3.6% hits; AID 1671202; AlphaScreen His-mHTT/GST-CaM binding, luminescence;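 also: 0% = both proteins with DMSO and 100% = one protein alone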
Pf apPOL inh – Pf-apPOL DNA polymerase inhibition; inhibition, % at 10 µM; Recombinant Pf-apPOL, molecular beacon fluorescence, 1.5 h; 210,000 compounds, 0.25% hits
Active calls of the source: *; ! = repeats disagree. Rule as the data show it: active = inhibition above about 50%; inactive = the rest.

`COc1ccc(-c2nc3ccccc3[nH]2)cc1` gave mHTT-CaM PPI inh 10 and Pf apPOL inh -4.
CCOCCCNC(=O)c1c[nH]c2ccc(S(=O)(=O)N(C)c3ccc(Cl)cc3)cc2c1=O was read as mHTT-CaM PPI inh 24 and Pf apPOL inh -11.
Screening O=C1C(=O)N(Cc2ccc(Br)cc2)c2ccccc21 returned mHTT-CaM PPI inh 70* and Pf apPOL inh -2.
`O=S(=O)(NCCNc1ccc(Nc2ccccn2)nn1)c1ccccc1C(F)(F)F` gave mHTT-CaM PPI inh 97* and Pf apPOL inh -5.
NS(=O)(=O)c1ccc2c(c1)C1C=CCC1C(c1cccc3ccccc13)N2 (stereo unspecified) was read as mHTT-CaM PPI inh 94*.
`COc1ccc(N2CC(c3nnc(NC(=O)c4cccc(Cl)c4)o3)CC2=O)cc1` (stereo unspecified) gave mHTT-CaM PPI inh 56* and Pf apPOL inh -2.
COc1ccc(C2c3c(-c4ccccc4)n[nH]c3C(=O)N2c2ccccc2)cc1 (stereo unspecified) was read as mHTT-CaM PPI inh 59* and Pf apPOL inh 6.
For Cc1ccc(C2=NN(C(=O)CN3CCOCC3)C(c3ccccc3Cl)C2)cc1C (stereo unspecified) the results were mHTT-CaM PPI inh 25 and Pf apPOL inh -4.
`O=C(NCc1ccccc1)O[C@@H]1C[C@H]2C[C@@H]1[C@H]1CCCCN1C2` gave mHTT-CaM PPI inh 18 and Pf apPOL inh -3.
For COC(=O)C1CN(Cc2ccccc2)CCS(=O)(=O)N1Cc1ccccc1 (stereo unspecified) the results were mHTT-CaM PPI inh -6 and Pf apPOL inh 2.
COc1ccc(N(CC(=O)N2CCC(C)CC2)S(C)(=O)=O)cc1Cl was read as mHTT-CaM PPI inh 0 and Pf apPOL inh -1.
`COc1cc(/C=C2\C(=O)NN(c3ccccc3)C2=O)cc(Cl)c1OC` gave mHTT-CaM PPI inh 28 and Pf apPOL inh -1.
Screening O=C(c1ccc2nc(-c3ccco3)c(-c3ccco3)nc2c1)N(CCO)c1ccccc1 returned mHTT-CaM PPI inh 67* and Pf apPOL inh 2.
CCOc1ccccc1N(CC(=O)NCc1ccncc1)S(C)(=O)=O was read as mHTT-CaM PPI inh 2 and Pf apPOL inh -6.
`O=C(CCSc1ccc(Cl)cc1)Nc1nnc(COc2ccccc2)o1` gave mHTT-CaM PPI inh -2 and Pf apPOL inh -34.
`Cc1nn(-c2nc3ccccc3[nH]2)c2c1C(=O)CC(c1ccco1)C2` (stereo unspecified) gave mHTT-CaM PPI inh 3 and Pf apPOL inh -11.
Cc1nc2c(C(=O)NCc3ccccc3)cnn2c(C)c1Cc1cccc(Br)c1 was read as mHTT-CaM PPI inh 66* and Pf apPOL inh -6.
O=C1CC(c2ccc3c(c2)OCO3)CC2=C1C(c1ccc3c(c1)OCO3)Nc1ccccc1N2 (stereo unspecified) was read as mHTT-CaM PPI inh 27 and Pf apPOL inh -2.
COc1cccc(CNC(=O)N2CCCC2c2ccc(Cl)cc2)c1 (stereo unspecified) was read as mHTT-CaM PPI inh -4 and Pf apPOL inh -3.
For Cc1sc2ccn(C)c(=O)c2c1C(=O)N1CCCCCC1 the results were mHTT-CaM PPI inh 7 and Pf apPOL inh -1.
For O=C(NCCc1ccccn1)c1cccc(N2CCNC(c3ccccc3)C2)n1 (stereo unspecified) the results were mHTT-CaM PPI inh 16 and Pf apPOL inh -17.
`CCCCOc1ccc(S(=O)(=O)NCc2ccc3c(c2)OCO3)cc1` gave mHTT-CaM PPI inh -1 and Pf apPOL inh -18.
`Oc1ccc(C=Nc2ccc(Nc3ccccc3)cc2)cc1` gave mHTT-CaM PPI inh 100* and Pf apPOL inh -3.
Screening CCOC(CNC(=O)c1ccc2c(c1)ncn2-c1cc(Cl)ccc1OC)OCC returned mHTT-CaM PPI inh 53* and Pf apPOL inh -4.
Screening CNCC(=O)N1CCn2c(nnc2-c2ccc(OC)cc2)C1 returned mHTT-CaM PPI inh 1 and Pf apPOL inh -2.
Screening O=[N+]([O-])C=Cc1ccsc1 returned Pf apPOL inh -10.
For CC(C)(C)n1nc2c(c1NC(=O)c1cccc(Cl)c1)CSC2 the results were mHTT-CaM PPI inh 39 and Pf apPOL inh -7.
For c1ccc(-c2ccc(CSc3nc4ccccc4o3)cc2)cc1 the results were mHTT-CaM PPI inh -7.
For Cn1nc(CNC(=O)Cc2c[nH]c3ccccc23)c2ccccc21 the results were mHTT-CaM PPI inh 0 and Pf apPOL inh 1.
`COc1ccc(-c2nc3cccnc3n2C2CCN(C(=O)c3cccc(F)c3)C2)cc1` (stereo unspecified) gave mHTT-CaM PPI inh 28 and Pf apPOL inh 3.
N#CSCC(=O)N1c2ccccc2Sc2ccc(C(F)(F)F)cc21 was read as mHTT-CaM PPI inh 3 and Pf apPOL inh 14.
C[C@H]1C(c2ccccc2)=NN(c2ccccc2)[C@@H]1CO was read as mHTT-CaM PPI inh 15 and Pf apPOL inh -5.
CC1=C(C#N)C(=O)N(CCO)C(=O)/C1=C/c1ccc(-c2ccc3c(c2)COC3=O)o1 was read as mHTT-CaM PPI inh 60* and Pf apPOL inh -4.
CCc1ccc(OCC(=O)N2CCCCC2CCN2CCCCC2)cc1 (stereo unspecified) was read as mHTT-CaM PPI inh 5 and Pf apPOL inh -14.
Screening Cc1ccc(C2CC(c3ccccc3)=NN2C(=O)CCC(=O)O)cc1 (stereo unspecified) returned mHTT-CaM PPI inh 6 and Pf apPOL inh 5.
Screening CCOc1ccc(CNS(=O)(=O)c2ccc3[nH]c4c(c3c2)CCCC4)cc1OC returned mHTT-CaM PPI inh 59* and Pf apPOL inh 0.
For Cc1cccc(N2CCN(C(=O)c3ccc4nc(-c5ccco5)c(-c5ccco5)nc4c3)CC2)c1C the results were mHTT-CaM PPI inh 78* and Pf apPOL inh 0.
Screening CSc1ccc(CNC(=O)c2cc3n(n2)CCCN(Cc2ccc(C)cc2)C3=O)cc1 returned mHTT-CaM PPI inh 12 and Pf apPOL inh -7.
`CCNc1ccc(Br)cc1-c1nc2ccccc2n(CC)c1=O` gave mHTT-CaM PPI inh 52* and Pf apPOL inh -1.
Screening COc1ccc(Br)cc1CNc1ccc2c(c1)OCO2 returned mHTT-CaM PPI inh 98* and Pf apPOL inh -7.
`CCC(C)NC(=O)CC1CCN(C(=O)c2cc(OC)c(OC)c(OC)c2)CC1` (stereo unspecified) gave mHTT-CaM PPI inh -1 and Pf apPOL inh -3.
For COc1ccc(N2C[C@H](C)[C@@H](CC(=O)Nc3ccc(Br)cc3)C2=O)cc1 the results were mHTT-CaM PPI inh -5 and Pf apPOL inh 0.
Screening CCCOC(=O)c1ccc(Oc2c(C)oc3c(CN(C)C)c(O)ccc3c2=O)cc1 returned mHTT-CaM PPI inh 20 and Pf apPOL inh -9.
Cc1ccc([C@H]2C[C@H](O)[C@@H](n3cc(C4CC4)nn3)CN2Cc2cccs2)cc1 was read as mHTT-CaM PPI inh 100* and Pf apPOL inh -4.
`COc1c(C(=O)N2CCN(c3ccccc3)CC2)sc2ccc(F)cc12` gave mHTT-CaM PPI inh 60* and Pf apPOL inh 1.
Screening COc1cc(SC)ccc1C(=O)n1nnc2ccccc21 returned mHTT-CaM PPI inh 91* and Pf apPOL inh -8.
`O=C1CC(c2ccccc2Cl)c2c(n[nH]c2-c2ccccc2)N1` (stereo unspecified) gave mHTT-CaM PPI inh 69* and Pf apPOL inh 2.

Screening data (PubChem)
